According to PubChem BioAssay AID518 (Sanford-Burnham Center for Chemical Genomics, 2006):
About 55 (0.09%) of roughly 64,000 compounds were called active. No rule for the calls is given here. The list is a sample of the results.

The molecules below were run against Alkaline phosphatase, tissue-nonspecific isozyme (Homo sapiens) (UniProt P05186) (assay: human TNAP enzyme inhibitors, biochemical, luminescent (AID 518;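 also: plate controls were vehicle for no effect and reference inhibitor for full effect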)). Settings: purified TNAP enzyme, luminescent substrate readout; at 20 µM; hits give high values.
Sequence of Alkaline phosphatase, tissue-nonspecific isozyme (Homo sapiens) (P05186 whole entry, looked up): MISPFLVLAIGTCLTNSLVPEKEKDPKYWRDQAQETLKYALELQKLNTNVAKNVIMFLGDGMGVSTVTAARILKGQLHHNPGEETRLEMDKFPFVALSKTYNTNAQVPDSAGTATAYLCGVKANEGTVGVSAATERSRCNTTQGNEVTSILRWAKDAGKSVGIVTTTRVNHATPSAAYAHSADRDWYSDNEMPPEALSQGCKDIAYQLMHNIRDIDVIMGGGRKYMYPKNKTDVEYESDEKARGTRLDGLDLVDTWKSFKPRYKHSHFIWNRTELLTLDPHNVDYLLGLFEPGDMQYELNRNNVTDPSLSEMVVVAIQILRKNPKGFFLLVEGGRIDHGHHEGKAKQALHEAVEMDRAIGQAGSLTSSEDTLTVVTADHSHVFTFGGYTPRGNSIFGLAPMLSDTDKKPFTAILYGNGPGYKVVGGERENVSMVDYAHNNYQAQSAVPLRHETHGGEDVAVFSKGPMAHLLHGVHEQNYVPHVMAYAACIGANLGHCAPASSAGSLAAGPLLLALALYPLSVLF

inhibition, inactive:
Cc1ccc(N(CC(=O)N2CCN(c3ccc(F)cc3)CC2)S(=O)(=O)c2c(C)nn(C)c2C)cc1 8.6%
O=C(c1ccc(Cl)cc1)N1CCC(c2nc(-c3cccs3)no2)CC1 13.1%
CCC(CC)C(=O)NCCNC(=O)C(CC)CC 10.5%
Cc1ccc(OCC(=O)N2CCN(C(=O)CCC3CCCC3)CC2)cc1 6.3%
Cc1cc2c(c(=O)n1CCN(C)C)C(c1ccccc1Br)C(C#N)=C(N)O2 (configuration not stated) 9.3%
COCCNC(=O)Nc1ccc2c(c1)N(C)C(=O)CS2 1.5%
O=C(c1cc2ccccn2n1)N1CCN(Cc2ccccc2)CC1 2.9%
Cc1onc(-c2ccccc2Cl)c1C(=O)Nc1ccc(-c2cn3cccnc3n2)cc1 4.9%
CCOC(=O)CN1CC23C=CC(O2)C(C(=O)O)C3C1=O (configuration not stated) 5.4%
O=C(CSc1nnc(-c2cccnc2)n1-c1ccccc1)Nc1ccccn1 2.6%
COc1ccc(OC)c(S(=O)(=O)NC2CCN(Cc3ccccc3)CC2)c1 6.7%
CC(C)(C)n1ncc2c(=O)n(CC(=O)N3CCCc4ccccc43)cnc21 4%
COc1ccc(-c2nnc(SCC(=O)N3CCOCC3)o2)cc1 3.7%
Cc1nn(Cc2ccccc2)c(C)c1CCC(=O)O 7.6%
N#Cc1ccccc1NC(=O)c1ccccc1OCC(=O)NCc1ccco1 7%
COC(=O)c1ccc(NC(=O)COc2ccc(S(=O)(=O)NC(C)C)cc2)cc1 -1.4%
O=C1CC(c2ccco2)Cc2nc(N3CCN(Cc4ccc5c(c4)OCO5)CC3)ncc21 (configuration not stated) 10.2%
Cc1noc(C)c1S(=O)(=O)N1CCC(C(=O)N(C)Cc2ccccc2)CC1 -0.3%
CN(Cc1ccccc1)Cc1c(F)cccc1F 5.6%
CN1C(=O)CS(=O)c2ccc(C(=O)NC3CC3)cc21 (configuration not stated) 10%
CCc1c(C)nc2ncnn2c1N1CCC(C(=O)NCc2cccc(OC)c2)CC1 13%
Cc1ccc(NC(=O)C2CCCN2S(=O)(=O)c2ccc3c(c2)CCC(=O)N3)cc1Cl (configuration not stated) 9%
N#Cc1cc(Sc2ccccn2)c(Sc2ccccn2)cc1C#N 10.6%
CC(=O)Nc1nc2ccccc2n1CCOc1ccccc1 4.8%
O=C(C1CCCN(S(=O)(=O)c2cccc3cccnc23)C1)N1CCN(c2ccc(F)cc2)CC1 (configuration not stated) 14.6%
O=c1c2ccccc2nc(SCc2nnc(-c3ccccc3)o2)n1-c1ccccc1 3.6%
O=C(O)c1ccc(S(=O)(=O)c2ccccc2)cc1 8.6%
CC(=O)C(Sc1nc(-c2ccco2)nc2c1c(=O)n(C)c(=O)n2C)C(=O)N(C)C (configuration not stated) 6%
COc1cccc(N2CCN(C3CC(=O)N(c4ccc(F)c(Cl)c4)C3=O)CC2)c1 (configuration not stated) 7.6%
O=C(c1ccc(-c2ccccc2)cc1)N1CCN(c2nc3ccccc3o2)CC1 -3.8%
COc1cc(/C=N/n2cnnc2)ccc1OCCOc1ccccc1 2.9%
COc1ccc(OCc2nc(C#N)c(N3CCN(c4ccc(OC)cc4)CC3)o2)cc1 16.1%
O=S(=O)(NCCc1cn2ccccc2n1)c1cccs1 1.2%
CC(=O)N1CCC(N(C(=O)Nc2ccc(C)c(C)c2)C2CCCC2)CC1 6.3%
CC1Cc2ccccc2N1C(=O)C1CCCN(S(=O)(=O)c2cccc3nsnc23)C1 (configuration not stated) 15.5%
O=C(CSCc1ccccc1)N1CCN(c2ccc(F)cc2)CC1 5.6%
CSc1nc2c(c(=O)[nH]c(=O)n2C)n1C/C=C(\C)Cl 11.8%
O=C(Cn1ncc2c1-c1ccccc1OC2)N1CCN(c2ccccn2)CC1 16.3%
Cn1c(SCC(=O)N2CCOCC2)nnc1-c1ccccc1 3.9%
CCOc1cccc(-c2nnc3sc(-c4cc(OC)c(OC)cc4OC)nn23)c1 8.9%
CC(NC(=O)C(c1ccccc1)c1ccccc1)C(=O)O (configuration not stated) 10%
CN(CC(=O)NCCC1=CCCCC1)S(=O)(=O)c1ccc2c(c1)CCC(=O)N2 6.5%
Cc1csc(NC(=O)CSc2nnc(-c3ccncc3)o2)n1 13.3%
Cc1ccc(-c2nc(CS(=O)(=O)CC(=O)N3CC(C)CC(C)C3)c(C)o2)cc1 (configuration not stated) 2.5%
CCC1(c2ccc(F)cc2)NC(=O)N(CC(=O)c2ccc[nH]2)C1=O (configuration not stated) 11.1%
Cc1ccc(-n2c(SCC(N)=O)nnc2-c2ccccn2)cc1 5.9%
Cc1nc(CN2CCN(C(=O)c3ccc(Br)cc3)CC2)cs1 8.9%
CC1(C)CC(=O)C2=C(C1)N(CC1CCCO1)C(=O)NC2(C(F)(F)F)C(F)(F)F (configuration not stated) 7.8%
COc1cc(/C=N/n2cnnc2)ccc1OCC(=O)N1CCOCC1 9.7%
Cc1cc(C(=O)CSc2nncs2)c(C)n1-c1c(C)n(C)n(-c2ccccc2)c1=O 6.8%
COc1ccc(NC(=O)CSc2nnc(Cc3cccn3C)n2CCc2ccccc2)cc1OC 21.5%
Cc1oc(CC(C)C)cc1C(=O)Nc1ccc(C(=O)O)cc1 -1.6%
C=CCn1c(COc2ccccc2)nnc1SCc1ccc(C#N)cc1 5%
O=C1C2CCCN2C(c2ccccc2)N1c1cccc(Cl)c1 (configuration not stated) 2.8%
COc1ccc(-c2ccc(-c3noc(-c4ccccc4C)n3)c(OC)n2)cc1 6.5%
CCCCn1c(Cl)nc2c1c(=O)n(C)c(=O)n2C 13.4%
CCOc1ccc(S(=O)(=O)Nc2nc3ccccc3nc2N2CCN(C)CC2)cc1 0.5%
O=C(c1cccnc1)N1CCN(C(=O)c2cccs2)CC1 4.7%
Cc1ccc(CC(=O)Nc2cccc(C)n2)cc1 6%
C=CCOC(=O)CCCC(=O)NC1CCCCC1 3.4%
CCOC(=O)C1Cc2cc3c(cc2C1=O)CC(C(=O)OCC)C3=O (configuration not stated) 8.4%
CN(c1cccc(NC(=O)c2ccccc2N(C)S(C)(=O)=O)c1)S(C)(=O)=O 14.3%
O=C(NCCCN1CCCC1)C1CCC(=O)N1C1CCCCC1 (configuration not stated) 7.6%
N#Cc1ccc(Sc2nc3ccccc3[nH]2)cc1C#N 0.3%
CC(C)Sc1nnc(NC(=O)C2CC2)s1 -0.5%
O=C(Nc1cccnc1)c1c(O)c2cccc3c2n(c1=O)CC3 5.4%
COc1ccc(CN2CCC(C(=O)N(C)CCc3ccc(OC)c(OC)c3)CC2)c(OC)c1 14%
O=C(NC1CCCCC1)c1ccc(Br)o1 9%
CC12CN3CC(C)(CN(C1)C3c1ccccc1Cl)C2O (configuration not stated) 3.8%
O=C(NCCc1csc(-c2ccccc2)n1)c1cccs1 9.4%
Cc1cc(NC(=O)c2cccc(S(=O)(=O)N3CCCCCC3)c2)n(-c2ccccn2)n1 -5.7%
CCOC(=O)C1CCN(C(=O)COC(=O)CCOc2ccc(C)cc2)CC1 7.4%
CCOc1ccc(C(=O)CN2CCN(S(=O)(=O)c3ccc(Cl)cc3)CC2)cc1 4.9%
COc1ccc(C(C)=O)cc1CSc1nnc(C)s1 7%
CC(=O)c1cccc(NC(=O)c2cccc(S(=O)(=O)N(C)C)c2)c1 6.3%
c1ccc2c(c1)CNc1ccccc1C2 5%
COc1ccc(-n2nnc3c(SCC(=O)NCc4ccco4)ncnc32)cc1 11.9%
COc1cccc(NC(=O)c2ccc3c(c2)N(CC(=O)N2CCCCC2)C(=O)C(C)(C)O3)c1 1.3%
COc1ccc(Nc2nc(N)nc(SCc3nnc(C)s3)n2)cc1 -0.5%
COc1ccccc1N1CCN(C(=O)CSc2nnc3n2C(C)(C)Cc2ccccc2-3)CC1 10.5%
CC1=C(c2ccc(Cl)cc2)[N+](=O)C(C)(C)N1[O-] 20.3%
Cc1ccc(C(C(=O)NC2CCCCC2)N(CC2CCCO2)C(=O)CNC(=O)c2ccco2)cc1 (configuration not stated) 2.7%
CC(OC(=O)CNC(=O)c1ccc2c(c1)OCO2)C(=O)NCCC1=CCCCC1 (configuration not stated) 8.9%
CN(C)c1ccc(C(C(=O)NC(C)(C)C)N(C(=O)c2csnn2)C2CC2)cc1 (configuration not stated) 6.8%
CC(c1nnc(SCC(=O)c2c(N)n(C)c(=O)n(C)c2=O)n1-c1ccc(Cl)cc1)N(C)C (configuration not stated) 2.8%
CC1CCCCN1CCNC(=O)C1CCN(S(=O)(=O)c2cccc3cccnc23)CC1 (configuration not stated) 9.7%
Cc1ccc(S(=O)c2ccc(C)cc2)cc1 4.1%
O=C(CC1CCCCC1)c1c(O)c2ccccc2oc1=O 5%
CCOC(=O)c1[nH]c(CSc2nnc(-c3ccncc3)n2CCOC)c(C(=O)OCC)c1C 10.1%
CC1CC=C2C(C#N)=C(N)C(C#N)(C#N)C(c3cccs3)C2C1 (configuration not stated) 8.9%
CCc1ccc(Nc2cc(=O)n(C3CCCCC3)c(=O)[nH]2)cc1 11.3%
COc1cccc(-c2cc(C(=O)NCc3ccc(Cl)cc3)no2)c1 8.1%
COc1ccc(S(=O)(=O)N2C3CCC2CC(NC(=O)C2CC2)C3)cc1 (configuration not stated) 2%
Nc1nc(CN2CCN(Cc3ccc4c(c3)OCO4)CC2)nc(Nc2ccccc2)n1 12.3%
CC1(C)NC(=O)N(CC(O)COc2ccc(N3C(=O)c4ccccc4C3=O)cc2)C1=O (configuration not stated) 8.6%
COc1ccc(N2C(=O)CSC2c2ccc3c(c2)OCO3)cc1 (configuration not stated) 13.6%
CC(C)NS(=O)(=O)c1ccc(OCC(N)=O)c(Cl)c1 9.1%
Cc1cccc(NC(=O)CC(C)(C)C)c1 8.8%
Cc1nc(CSc2nnc3scc(-c4ccccc4)n23)cs1 6.4%
CCCCCN=C(C)c1c(O)c2ccccc2oc1=O 7.3%
CNc1oc(Cc2ccccc2)nc1S(=O)(=O)c1ccccc1 9.1%
COC(=O)Nc1sc2c(c1C(N)=O)CCCCCC2 15.8%
